Assay results reported in PubChem BioAssay AID880 (National Center for Advancing Translational Sciences (NCATS), 2007).
The whole screen tested about 230,000 compounds, of which about 1,000 (0.43%) were called active. The list comes from a sample in which actives are over-represented; it also holds similar structures and randomly drawn compounds. Unmarked numbers belong to inactive results. Calls come from the whole dose curve; as a rule, active = well fitted inhibition curve with a large enough effect (not every such curve was filed as active); inactive = no such curve, though single readings can be large or run the other way.
% is set by controls: 0 for no effect and ±100 for the full control effect; potency is the fitted concentration of half-maximal effect.
Note: nearly all actives have a fitted effect of over 30% in size.

These compounds were tested against Guanine nucleotide-binding protein G(i) subunit alpha-1 (Homo sapiens) (UniProt P63096) (assay: qHTS Assay for Inhibitors of RGS12 GoLoco Motif Activity (Red Fluorophore)). Conditions: Gai1:RGS12 GoLoco peptide FP, rhodamine, 10 min; series mostly up to 61.6 µM; activity, negative = inhibition: at the top concentration.
Sequence of Guanine nucleotide-binding protein G(i) subunit alpha-1 (Homo sapiens) (P63096 whole entry, looked up): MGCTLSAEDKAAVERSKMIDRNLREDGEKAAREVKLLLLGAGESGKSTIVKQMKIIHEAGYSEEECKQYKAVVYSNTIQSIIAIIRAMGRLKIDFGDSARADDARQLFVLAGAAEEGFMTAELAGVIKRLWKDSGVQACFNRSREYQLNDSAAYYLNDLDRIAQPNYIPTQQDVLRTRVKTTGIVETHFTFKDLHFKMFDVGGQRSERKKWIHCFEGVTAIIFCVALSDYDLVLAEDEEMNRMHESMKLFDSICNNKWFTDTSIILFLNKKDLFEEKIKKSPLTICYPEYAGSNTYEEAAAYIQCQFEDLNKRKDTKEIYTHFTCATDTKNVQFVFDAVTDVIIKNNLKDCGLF
Text: Assay Submitter: Siderovski, David P, University of North Carolina at Chapel Hill
Screening Center PI: Austin, C.P.
Screening Center: NIH Chemical Genomics Center [NCGC]
G-protein-coupled receptors (GPCRs) are major targets for drug discovery. The regulator of G-protein signaling (RGS)-protein family has important roles in GPCR signal transduction. RGS proteins contain a conserved RGS-box, which is often accompanied by other signaling regulatory elements. RGS proteins accelerate the deactivation of G proteins to reduce GPCR signaling; however, some also have an effector function and transmit signals. Combining GPCR agonists with RGS inhibitors should potentiate responses, and could markedly increase the agonist's regional specificity. The diversity of RGS proteins with highly localized and dynamically regulated distributions in brain makes them attractive targets for pharmacotherapy of central nervous system disorders. […] A complex of Gai1 and fluorescently labeled G-alpha-binding peptide (the "GoLoco motif") derived from RGS12 is incubated with library members. Inhibitors of the binding are detected by a decrease in the fluorescence polarization (FP) of the fluorophore. Protein was supplied by Prof. David Siderovski, University of North Carolina at Chapel Hill.
Assay Buffer: 10 mM Tris-HCl, 150 mM NaCl, 0.1 mM GDP (prepared fresh), and 0.05% NP40 at pH 7.5.
15 nM Rhodamine labeled peptide/25 nM protein in columns 1, 2, 5 - 48. Titration of unlabeled peptide control ([H][…][NH2], custom synthesized and HPLC-purified by Tufts University Core Facility) from 20 mM, then 1:2 dilution, 16-point in duplicate, pin-transferred to column 2, rows 1 to 32. Column 1 is neutral.
Rhodamine-labeled peptide (Rhodamine-[…]-NH2) was custom-synthesized and HPLC-purified by Invitrogen (Carlsbad, CA).
Four uL of reagents were dispensed to 1536-well Greiner black solid-bottom plates. Compounds and controls (23 nL) were transferred via Kalypsys PinTool. The plates were incubated for 10 min at room temperature, and then read on ViewLux (Perkin-Elmer) High-throughput CCD imager using BODIPY for the rhodamine-labeled decapeptide probe. During dispense, reagent bottles were kept submerged into 4 deg C water bath and all liquid lines were covered with aluminum foil to minimize probe and protein degradation. All screening operations were performed on a Kalypsys robotic system (Kalypsys, Inc., San Diego, CA) containing one RX-130 and two RX-90 anthropomorphic robotic arms.
CCOC(=O)c1ccc(NC(=O)CSc2ncccn2)cc1 was tested, and the Potency was 2.82 µM (active).
For O=c1[nH]cnc2c1c(-c1ccccc1)cn2-c1ccc(F)cc1, the “activity, negative = inhibition” value was 1.55%.
In the case of CCOC(=O)c1ccc(NC(=O)CSc2nnc(COc3ccccc3OC)n2C)cc1, the “activity, negative = inhibition” value is reported as 9.95%.
In the case of CCS(=O)(=O)N1Cc2ccccc2CC1C(=O)Nc1nc2ccc(F)cc2s1 (stereo not drawn), the “activity, negative = inhibition” value is reported as 2.6%.
For CC(C)S(=O)(=O)c1csc(NC(=O)Nc2ccc(Cl)cc2)c1Cl, the “activity, negative = inhibition” value was 3.76%.
In the case of COc1cccc(NC(=O)CN(C)C(=O)/C=C/c2cc(OC)ccc2OC)c1, the “activity, negative = inhibition” value is reported as 6.97%.
For Cc1ccc(Nc2cc(C)nc3c(C)ccc([N+](=O)[O-])c23)cc1, the “activity, negative = inhibition” value was 5.73%.
For CCOC(=O)c1c(NC(=S)NC)sc2c1CCCC2, the “activity, negative = inhibition” value was 0.716%.
For NCCC(=O)c1ccccc1N, the “activity, negative = inhibition” value was -0.0525%.
O=C(NCc1cc(C(F)(F)F)cc(C(F)(F)F)c1)C1CC(c2cccc(F)c2)=NO1 (stereo not drawn) was tested, and the “activity, negative = inhibition” value was -20.7%.
For S=c1[nH]nc(-c2ccccc2)n1/N=C/c1c[nH]c2ccccc12, the “activity, negative = inhibition” value was 9.19%.
N=C1C(c2nc3ccccc3s2)=C(O)CN1NC(=O)c1ccc([N+](=O)[O-])cc1 was tested, and the “activity, negative = inhibition” value was 6.8%.
With CC1=C/C(=N\S(=O)(=O)c2ccccc2)C(C(C)C)=CC1=O the “activity, negative = inhibition” value was 16%.
For Cc1ccccc1-n1nnnc1SCCCC(=O)c1ccc(F)cc1, the “activity, negative = inhibition” value was 11.6%.
For CSC(=S)N/N=C/c1c[nH]c2ccccc12, the “activity, negative = inhibition” value was 4.52%.
For CCOC(=O)C1=C(C)c2ccccc2OC1(C)C(=O)OCC (stereo not drawn), the “activity, negative = inhibition” value was -4.52% [at 88.7 µM].
For Cc1ccccc1-c1n[nH]c(=S)n1/N=C/c1ccc(-c2ccccc2Br)o1, the “activity, negative = inhibition” value was 8.75%.
In the case of CCCCOC(=O)Cn1c(=O)n(CC(=O)OCCCC)c2cc(C)ccc21, the “activity, negative = inhibition” value is reported as 0.114%.
COc1ccc(/C=C(\C#N)C(=O)NCCCn2ccnc2)cc1 was tested, and the “activity, negative = inhibition” value was -7.5%.
CCC(C)[C@@H](N)C(=O)O (stereo partly drawn) was tested, and the “activity, negative = inhibition” value was -0.853%.
In the case of COc1ccc(-c2nc(CS(=O)CC(=O)NCc3ccccn3)c(C)o2)cc1 (stereo not drawn), the Potency is reported as 14.1 µM (active).
CC(=O)[C@H](C(c1ccccc1)N1CCOCC1)N1CCOCC1 (stereo partly drawn) gave an activity, negative = inhibition of -7.72% [at 14.2 µM].
With CCO[C@H]1OC(C(=O)NCc2ccccc2)=C[C@@H](c2coc3ccccc3c2=O)[C@@H]1CCCO the “activity, negative = inhibition” value was 10.1%.
For O=P(O)(O)OC[C@H](O)CO, the “activity, negative = inhibition” value was 2.38%.
For CCCc1ccc(-c2c(C)sc(NC(=O)c3ccnn3C)c2C#N)cc1, the “activity, negative = inhibition” value was 1.09%.
With O=C(CC1SC(=Nc2ccccc2)N(Cc2ccccn2)C1=O)Nc1cccc(Cl)c1 (stereo not drawn) the “activity, negative = inhibition” value was 17.4%.
Clc1ccc(CSc2nnc3c(n2)[nH]c2ccccc23)cc1 was tested, and the “activity, negative = inhibition” value was 1.68%.
With Cc1ccc(NC(=O)CN2CCCCC2)c2c1CC(C)(C)O2 the “activity, negative = inhibition” value was -3.9%.
CC(C)=C(NC(=O)c1ccccc1)C(=O)N/N=C(\C)c1ccccc1O was tested, and the “activity, negative = inhibition” value was -1%.
In the case of CC(C)[C@@H]1NC(=O)[C@H](Cc2ccccc2)NC(=O)[C@@H](CC(=O)O)NC(=O)CNC(=O)[C@H](CCCNC(=N)N)NC1=O, the “activity, negative = inhibition” value is reported as 8.69%.
For Cc1ccc(CCCOC(=O)C[N+]2(C)CCCCC2)cc1, the “activity, negative = inhibition” value was 15.3%.
C[C@@]12CCC(=O)C=C1CC[C@H]1C2[C@@H](O)C[C@]2(C)[C@@H]1CC[C@@]2(O)C(=O)COC(=O)C1CCCC1 (stereo partly drawn) gave an activity, negative = inhibition of -1.69% [at 14.2 µM].
With Cc1ccc2[nH]c(=O)c(CN(CCCN(C)C)C(=O)Nc3cccc(Cl)c3)cc2c1 the “activity, negative = inhibition” value was 2.71%.
CC#CC[N+](C)(C)CCCCCC was tested, and the “activity, negative = inhibition” value was -9%.
With N#Cc1ccsc1NC(=O)CN1CCN(S(=O)(=O)c2cc(Cl)ccc2Cl)CC1 the “activity, negative = inhibition” value was 9.81%.
In the case of Cc1ccc(-c2ncc(Cl)cc2-c2ccc(S(C)(=O)=O)cc2)cn1, the “activity, negative = inhibition” value is reported as 0.142%.
CCOC(=O)c1cnc(SC)nc1Sc1ccc(Cl)cc1Cl was tested, and the “activity, negative = inhibition” value was 0.136%.
For CCOC(=O)c1ccc(NC(=O)Cn2cnc3cc(C)c(C)cc32)cc1, the “activity, negative = inhibition” value was 6.97%.
For CN1CCN(/N=C2/C(=O)Nc3ccc([N+](=O)[O-])cc32)CC1, the “activity, negative = inhibition” value was 4.86%.
With NCCCCC(N)C(=O)O (stereo not drawn) the “activity, negative = inhibition” value was 3.62%.
With C[N+]1(CC(O)COc2ccccc2)CCN(C(=O)c2ccc([N+](=O)[O-])cc2)CC1 (stereo not drawn) the Potency was 12.6 µM (active).
CC(C)N(Cc1ccccc1)C(=O)COC(=O)c1cnccn1 was tested, and the “activity, negative = inhibition” value was 0.644%.
With Cc1ccc(S(=O)(=O)c2ccc(Oc3ccccc3)cc2)cc1 the “activity, negative = inhibition” value was 6.2%.
Cc1ccccc1CC1(CO)CCCN(Cc2ccc3c(c2)OCCO3)C1 (stereo not drawn) was tested, and the “activity, negative = inhibition” value was -5.36%.
CN(c1ccccc1)S(=O)(=O)c1cc(C(=O)Nc2nc3ccccc3[nH]2)ccc1Cl was tested, and the “activity, negative = inhibition” value was 13.7%.
With O=C(NCCc1c[nH]c2ccccc12)c1cc2ccccc2oc1=O the “activity, negative = inhibition” value was -2.24%.
Cc1ccc(C2=C/C(=C\c3cccnc3)C(=O)O2)cc1 was tested, and the Potency was 0.794 µM (active).
NC(=O)C(=O)N/N=C/c1ccc([N+](=O)[O-])o1 was tested, and the “activity, negative = inhibition” value was 1.84%.
For COC(c1ccccc1)(c1ccccc1)C(Oc1nc(C)cc(C)n1)C(=O)O (stereo not drawn), the “activity, negative = inhibition” value was 3.51%.
With CCOC(=O)N/N=C/c1cn(Cc2ccccc2Cl)c2ccccc12 the “activity, negative = inhibition” value was -6.07%.
In the case of O=c1[nH]c2ccccc2n2c(-c3ccccc3)nnc12, the Potency is reported as 12.6 µM (active).
CC(C)CCOc1ccc(C(=O)C[N+]2(C)CCOCC2)cc1 was tested, and the Potency was 3.55 µM (active).
COc1ccc(CC(N)C(=O)NC2C(O)[C@H](n3cnc4c(N(C)C)ncnc43)O[C@@H]2CO)cc1 (stereo partly drawn) was tested, and the “activity, negative = inhibition” value was 3.32%.
